This is a sample that favours compounds with a hit; in the whole collection about 1.7% have one here.
Rin1 Abl inh: inhibitors of Rin1-Abl protein binding, primary screen, biochemical, TR-FRET | inhibition, % at 7.35 µM | AID 588664, 2011 | Tyrosine-protein kinase ABL1 (Homo sapiens) + Ras and Rab interactor 1 (Homo sapiens), … | 360,000 tested, 0.4% active; in the data active = inhibition above about 5%, passing the limit was not always enough
Hck Nef HTS: inhibitors of Nef-activated human Hck kinase, primary screen, biochemical, Z-Lyte FRET, 384-well, Hck-YEEI | Recombinant Hck-YEEI plus Nef, Z-Lyte FRET kinase assay | inhibition, % at 20 µM | 220,000 tested, 0.68% active | AID 463187, 2010;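 active = Hck-Nef kinase inhibition above about 50%, limit read from the data; inactive = inhibition below that limit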
LYPLA2 counter: LYPLA2 inhibitors, primary screen, counter-screen for PME1 inhibitor project, biochemical, fluorescence polarization, FP-Rh probe ABPP; Acyl-protein thioesterase 2 (Homo sapiens), O95372; inhibition, % at 5.9 µM; 320,000 tested, 0.38% active; recombinant LYPLA2;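 active = inhibition above the screen-wide mean plus 3 SD, limit set per campaign, cut at about 26% in these data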
p97 ATPase inh: inhibitors of human p97 ATPase, primary screen, biochemical. 220,000 tested, 0.42% active. recombinant p97 ATPase, Kinase-Glo ATP luminescence, 3 h. inhibition, % at 8 µM. AID 1481, 2009. Transitional endoplasmic reticulum ATPase (Homo sapiens), P55072; in the data active = inhibition above about 15%
Target sequence (P55072 whole entry, looked up): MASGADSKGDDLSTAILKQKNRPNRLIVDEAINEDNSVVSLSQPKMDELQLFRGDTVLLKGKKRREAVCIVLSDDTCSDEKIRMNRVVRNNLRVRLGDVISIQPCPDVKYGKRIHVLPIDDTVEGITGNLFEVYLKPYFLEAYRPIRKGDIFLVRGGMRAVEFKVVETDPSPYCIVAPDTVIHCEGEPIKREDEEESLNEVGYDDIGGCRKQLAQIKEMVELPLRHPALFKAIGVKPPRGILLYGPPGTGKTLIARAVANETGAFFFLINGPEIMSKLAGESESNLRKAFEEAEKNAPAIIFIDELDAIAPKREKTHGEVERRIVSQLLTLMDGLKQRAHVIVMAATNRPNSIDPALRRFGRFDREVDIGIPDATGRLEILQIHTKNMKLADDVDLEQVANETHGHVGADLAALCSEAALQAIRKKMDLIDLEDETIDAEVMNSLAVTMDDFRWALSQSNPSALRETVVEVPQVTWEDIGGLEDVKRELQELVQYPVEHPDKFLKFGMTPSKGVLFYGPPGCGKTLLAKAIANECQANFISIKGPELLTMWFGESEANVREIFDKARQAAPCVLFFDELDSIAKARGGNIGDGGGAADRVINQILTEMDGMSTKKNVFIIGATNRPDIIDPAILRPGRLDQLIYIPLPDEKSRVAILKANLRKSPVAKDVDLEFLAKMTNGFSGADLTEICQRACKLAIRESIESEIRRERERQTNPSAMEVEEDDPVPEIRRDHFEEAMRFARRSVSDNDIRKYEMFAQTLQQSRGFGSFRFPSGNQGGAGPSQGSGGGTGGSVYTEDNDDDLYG
LYPLA1 counter: LYPLA1 inhibitors, primary screen, counter-screen for PME1 inhibitor project, biochemical, fluorescence polarization, FP-Rh probe ABPP; Acyl-protein thioesterase 1 (Homo sapiens), O75608; recombinant LYPLA1; inhibition, % at 5.9 µM; 320,000 tested, 0.16% active; AID 2174, 2009;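 active = inhibition above the mean of all tested compounds plus 3 SD, set per campaign, cut at about 14% in these data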;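 also: inhibitors block serine hydrolase probe labeling of LYPLA1 so polarization falls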
PREPL inhibitor: PREPL enzyme inhibitors, primary screen, biochemical, fluorescence polarization. Prolyl endopeptidase-like (Homo sapiens), Q4J6C6. recombinant PREPL, fluorescence polarization activity-based probe. inhibition, % at 5.96 µM. 320,000 tested, 0.68% active. AID 2751, 2010
PREPL confirm: human PREPL enzyme inhibitors, confirmation, biochemical, fluorescence polarization | shares compounds with PREPL inhibitor | recombinant PREPL, fluorescence polarization activity probe | inhibition, % at 5.96 µM | 2,000 tested, 67% active
Numbers stand for hits; – = inactive; · = no result given. Rule as the data show it, unless noted: active = inhibition above about 43%; inactive = the rest.

SMILES | Rin1 Abl inh | Hck Nef HTS | LYPLA2 counter | p97 ATPase inh | LYPLA1 counter | PREPL inhibitor | PREPL confirm
CCOc1ccc(NCc2nc3ccccc3n2CCOc2ccccc2)cc1 | – | – | – | – | – | 45 | 45
COc1cccc(N2CC(C(=O)Nc3ccc(F)cc3)CC2=O)c1 (stereo not given) | – | · | – | · | – | – | ·
CCc1cc(=O)[nH]c(-n2[nH]c(-c3ccccc3)cc2=O)n1 | – | – | – | – | – | 56.9 | –
Cc1ccsc1C(=O)Nc1ccc(F)c([N+](=O)[O-])c1 | – | – | – | – | – | 45.5 | –
CCN1CCc2c(sc(NC(=O)Nc3ccc(Cl)c(Cl)c3)c2C(N)=O)C1 | – | – | – | – | – | 70 | 54
CCC(=O)N1CCN(c2ccc(NC(=O)COc3cccc(C)c3C)cc2)CC1 | – | · | – | · | – | 53 | 56
O=C(CSc1cccc(C(F)(F)F)c1)Nc1ccc(N2CCOCC2)cc1 | – | · | · | · | · | 46.9 | 55.2
O=C(NC(=S)Nc1ccc(N2CCN(C(=O)c3ccccc3)CC2)cc1)c1cccs1 | – | – | – | – | – | 51 | –
COc1ccc(C(=O)C[n+]2ccc3c(c2)nc(-c2ccccc2)n3C)cc1 | – | – | – | – | – | – | ·
Cc1cccc(C2CC(c3ccc(Cl)cc3)Nc3nc(N)nn32)c1 (stereo not given) | – | – | – | – | – | 51.5 | 52.4
COc1cc(F)ccc1S(=O)(=O)NCc1cccnc1 | – | · | – | · | – | – | ·
O=C(NCCCN1CCOCC1)/C(=C/c1ccco1)NC(=O)c1ccccc1 | – | · | – | · | – | – | ·
O=C(COC(=O)Cc1ccc(S(=O)(=O)N2CCOCC2)s1)Nc1ccc([N+](=O)[O-])cc1 | – | · | – | · | – | 45.4 | –
COc1ccc(CN2C=C3C(=O)C(C)(OC(=O)C4CCCC4)C(=O)C=C3C=C2c2ccsc2)cc1 (stereo not given) | – | – | – | · | – | – | ·
CCOc1cc(/C=N/NC(=O)c2nnn(-c3nonc3N)c2C)ccc1OCc1cccc(F)c1 | – | · | – | · | – | – | ·
CCN1CCc2c(sc(NC(=O)Cc3ccccc3)c2C(N)=O)C1 | – | · | – | · | – | – | ·
Cc1ccc(C(=O)COC(=O)c2ccc(-c3cnc4ccccc4n3)cc2)cc1C | – | – | – | – | – | – | ·
C[C@H](CO)N1C[C@H](C)[C@H](CN(C)Cc2ccccc2)Oc2c(NC(=O)Nc3ccc(F)cc3)cccc2C1=O | – | · | · | · | · | 52.8 | 54.9
O=c1c2ccccc2nc(COc2ccccc2)n1/N=C/c1cn[nH]c1-c1ccccc1 | – | – | – | – | – | – | ·
COCCn1c(SCC(=O)Nc2sc(C)c(C)c2C#N)nnc1-c1ccc(OC)cc1 | – | – | – | – | – | – | ·
O=C(COC(=O)CNS(=O)(=O)c1c(F)cccc1F)NC(=O)NC1CCCCC1 | – | · | – | · | – | – | ·
Cc1ccc(-n2nc3cc(C)c(N)cc3n2)cc1 | – | – | – | – | – | – | ·
Cc1ccc(NC(=O)Cn2cc([N+](=O)[O-])nc2C)cc1C | – | · | – | · | – | – | ·
C[C@H](CO)N1C[C@H](C)[C@@H](CN(C)S(=O)(=O)c2cccs2)Oc2c(NC(=O)Cc3ccccc3)cccc2C1=O | – | · | · | · | · | 43.4 | –
COc1ccc(NC(=O)Nc2cccc3c2O[C@@H](CN(C)CC2CCCCC2)[C@@H](C)CN([C@H](C)CO)C3=O)cc1 | – | · | · | · | · | 56.5 | 51.3
SMILES | Rin1 Abl inh | Hck Nef HTS | LYPLA2 counter | p97 ATPase inh | LYPLA1 counter | PREPL inhibitor | PREPL confirm
C[C@@H]1CN([C@@H](C)CO)C(=O)Cc2cc(NC(=O)Nc3cccc4ccccc34)ccc2O[C@@H]1CN(C)S(C)(=O)=O | – | · | · | · | · | 44.7 | –
CCc1ccc(OCC(=O)Nc2ccc(N3CCN(C(=O)c4ccccc4)CC3)cc2)cc1 | – | · | – | · | – | 58 | 56
CC(=O)c1ccc(-c2ccc(/C=C(/Sc3n[nH]c(C)n3)C(=O)O)o2)cc1 | – | – | – | – | – | – | ·
COc1cccc(N2C(=NC(=O)COc3ccccc3)SC3CS(=O)(=O)CC32)c1 (stereo not given) | – | · | – | · | – | – | ·
CCOC(=O)N1CCN(c2nc3ccc(C(=O)c4ccccc4)cc3n3cnnc23)CC1 | – | – | – | – | – | 60.9 | –
COc1cccc(C2=CC(c3ccc(N(C)C)cc3)n3nnnc3N2)c1 (stereo not given) | – | – | – | – | – | 70 | 54
CC12CCC(=O)N1C(C(=O)N1CCN(c3ccc([N+](=O)[O-])cc3)CC1)CS2 (stereo not given) | – | · | · | · | · | 46.7 | –
CNC(=O)c1ccc(-c2sc3nc(N4CCOCC4)c4c(c3c2N)CCCC4)o1 | – | – | – | – | – | 47.5 | –
C[C@H](CO)N1C[C@H](C)[C@@H](CN(C)C(=O)Nc2ccc(C(F)(F)F)cc2)Oc2ccc(NC(=O)c3ccncc3)cc2C1=O | – | · | · | · | · | 50.9 | 46.2
COc1cc2c(C#Cc3cccnc3)c(-c3ccsc3)oc(=O)c2cc1OC | – | · | · | · | · | – | ·
CCc1ccc(-c2nc(SCC(=O)c3c(N)n(C4CC4)c(=O)[nH]c3=O)n[nH]2)cc1 | – | · | – | · | – | – | ·
Cc1ccc(NC(=O)Cn2cnc3c(cnn3C(C)(C)C)c2=O)cc1 | – | – | – | – | – | – | ·
Cc1nc2ccccc2nc1OCc1ccccc1 | – | – | – | – | – | – | ·
C#CCOCCOCCOCCNc1nc(N2CCN(C(=O)CCCCCCCCCCNC(=O)Cn3cc(C[C@@H](C)O)nn3)CC2)nc(N2CCN(C(=O)CCCCCCCCCCNC(=O)[C@@H]([C@H](C)O)n3cc(C)nn3)CC2)n1 | – | · | – | · | – | – | ·
O=C1CC(c2ccccc2)CC(O)=C1C=NCc1ccccc1 (stereo not given) | – | – | – | – | – | – | ·
O=C(NCCc1c[nH]c2ccccc12)C(=O)NCC(c1cccnc1)N1CCN(c2ccccc2)CC1 (stereo not given) | – | – | – | – | – | 52.1 | 46.1
